Most compounds without a hit are left out; they make up all but 32% or so of the library.
CYP2C9 activ: increases human cytochrome P450 2C9 activity; P11712; recombinant CYP2C9, luciferin-H conversion, luminescence; active compounds read high; factor 1 = untreated enzyme, 0 = blocked; activation factor at 5 µM; hit rate 1.4% among 96,000;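 active = activation factor of 2 or more for CYP2C9 at a 5 µM dose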;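 also: 0 = sulfaphenazole-blocked wells and 1 = vehicle-only wells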
Target sequence (P11712 whole entry, looked up): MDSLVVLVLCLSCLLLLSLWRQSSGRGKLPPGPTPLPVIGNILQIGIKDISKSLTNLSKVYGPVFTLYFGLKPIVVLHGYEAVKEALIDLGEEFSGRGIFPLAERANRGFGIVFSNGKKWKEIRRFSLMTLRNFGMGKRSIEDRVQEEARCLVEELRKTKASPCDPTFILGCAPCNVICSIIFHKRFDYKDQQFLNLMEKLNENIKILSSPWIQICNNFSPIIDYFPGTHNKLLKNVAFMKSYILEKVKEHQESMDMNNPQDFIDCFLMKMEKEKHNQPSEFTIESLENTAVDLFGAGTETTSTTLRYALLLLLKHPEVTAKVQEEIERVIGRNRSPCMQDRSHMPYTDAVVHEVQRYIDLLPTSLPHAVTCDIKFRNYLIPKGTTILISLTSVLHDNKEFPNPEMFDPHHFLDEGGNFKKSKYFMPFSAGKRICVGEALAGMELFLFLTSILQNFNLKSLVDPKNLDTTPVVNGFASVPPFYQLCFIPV
CYP2C9 inh: inhibitors of human CYP2C9; hit rate 20% among 96,000; inhibition, % at 5 µM; CYP2C9 Supersomes, luciferin-H conversion, luminescence; AID 777; P11712;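 active = blocking of liver enzyme CYP2C9 beyond about 50% at 5 µM, limit read from the data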
CYP2C19 activ: activators of human cytochrome P450 2C19; recombinant CYP2C19, luciferin-H EGE luminescence; active compounds read high; 0 = fully inhibited enzyme, 1 = untreated enzyme; activation factor at 5 µM; 96,000 tested, under 10 active;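 active = activation factor of at least 2 at 5 µM in the primary screen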;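 also: 0 = wells with 2.5 mM tranylcypromine and 1 = vehicle-only wells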
CYP2C19 inh: human CYP2C19 inhibition. CYP2C19 Supersomes, luciferin-H EGE luminescence, 30 min. inhibition, % at 5 µM. hit rate 21% among 96,000. AID 778;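 active = CYP2C19 inhibition above a set limit at 5 µM in the primary screen, cut at about 50% in these data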;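 also: plate controls were negative control wells for no effect and 2.5 mM tranylcypromine positive control for full effect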
PostGolgi ctrl: growth of the yeast control strain, post-Golgi counter-screen; efflux-deficient yeast background strain, growth absorbance A615, 16 h; inhibition, % at 10 µM; hit rate 5% among 98,000; AID 738
PostGolgi yeast: growth inhibition of a yeast mutant, post-Golgi transport screen; AID 739; hit rate 0.9% among 98,000; post-Golgi transport phenotypic cell assay; inhibition, % at 10 µM;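 also: yeast cells grown in 1536-well plates; yeast grown about 18 h at 30C before absorbance read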
* = called active by the depositor. Rule as the data show it, unless noted: active = inhibition above about 30%; inactive = the rest.

Screening CCCCc1c(O)nc(SCC(=O)N2CCOCC2)[nH]c1=O returned CYP2C9 activ 1.1, CYP2C9 inh -7, CYP2C19 activ 1.1, CYP2C19 inh -12, PostGolgi ctrl 1 and PostGolgi yeast 7.
Screening CC(=O)Nc1nc2ccccc2n1Cc1ccccc1C returned CYP2C9 activ 0.9, CYP2C9 inh 13, CYP2C19 activ 0.2, CYP2C19 inh 82*, PostGolgi ctrl -4 and PostGolgi yeast -11.
CCOC(=O)c1ccc(NC(=O)CSc2nnc(COc3ccccc3)n2C)cc1 was read as CYP2C9 activ 1, CYP2C9 inh 2, CYP2C19 activ 0.9, CYP2C19 inh 14, PostGolgi ctrl 1 and PostGolgi yeast 6.
For O=C(NCc1ccc(Cl)c(Cl)c1)c1ccco1 the results were PostGolgi ctrl 8 and PostGolgi yeast 16.
CCc1cc(-c2n[nH]c(=S)n2C(C)c2ccccc2)cs1 (stereo not given) was read as CYP2C9 activ 0.1, CYP2C9 inh 87*, CYP2C19 activ 0.2, CYP2C19 inh 82*, PostGolgi ctrl 27 and PostGolgi yeast 0.
For Cc1[nH]n(-c2cccc(Cl)c2)c(=O)c1-c1ccccc1 the results were CYP2C9 activ 0.8, CYP2C9 inh 23, CYP2C19 activ 0.9, CYP2C19 inh 5, PostGolgi ctrl 11 and PostGolgi yeast 1.
Screening Cc1ccc(S(=O)(=O)CC(c2ccccc2)N2CCOCC2)cc1 (stereo not given) returned CYP2C9 activ 1, CYP2C9 inh -1, CYP2C19 activ 0.4, CYP2C19 inh 57*, PostGolgi ctrl 10 and PostGolgi yeast -18.
Screening CCN(CC)S(=O)(=O)c1cc(C(=O)NC2CCCCC2)ccc1C returned CYP2C9 activ 0.4, CYP2C9 inh 65*, CYP2C19 activ 0.6, CYP2C19 inh 43, PostGolgi ctrl 1 and PostGolgi yeast 1.
Screening Cc1cccc(NC(=O)COc2ccccc2)c1 returned CYP2C9 activ 0.8, CYP2C9 inh 21, CYP2C19 activ 0.2, CYP2C19 inh 83*, PostGolgi ctrl 8 and PostGolgi yeast -4.
Screening CCc1cc2c3c(c(=O)oc2cc1OC)CCCC3 returned CYP2C9 activ 0.8, CYP2C9 inh 20, CYP2C19 activ 1.1, CYP2C19 inh -9, PostGolgi ctrl 49* and PostGolgi yeast -2.
`CCCOc1ccc(-c2nc(C#N)c(NCC3CCCO3)o2)cc1` (stereo not given) gave CYP2C9 activ 0.8, CYP2C9 inh 23, CYP2C19 activ 1, CYP2C19 inh 4, PostGolgi ctrl 25 and PostGolgi yeast 7.
Screening CCNc1nc(NCC)n2c(SCc3nc4ccccc4c(=O)[nH]3)nnc2n1 returned CYP2C9 activ 0.9, CYP2C9 inh 5, CYP2C19 activ 0.8, CYP2C19 inh 24, PostGolgi ctrl 4 and PostGolgi yeast 21.
Screening NS(=O)(=O)c1ccc(NCc2cc(Cl)ccc2OCc2ccccc2F)cc1 returned CYP2C9 activ 0.7, CYP2C9 inh 28, CYP2C19 activ 0.9, CYP2C19 inh 7, PostGolgi ctrl 39* and PostGolgi yeast 2.
`CCOC(=O)CSc1nnc(CNC(=O)c2ccccc2OC)n1-c1ccc(OC)cc1` gave CYP2C9 activ 1, CYP2C9 inh -4, CYP2C19 activ 1.1, CYP2C19 inh -6, PostGolgi ctrl -2 and PostGolgi yeast -1.
`COc1ccc(NC2=CC(=O)CC(c3ccccc3)C2)c(OC)c1` (stereo not given) gave CYP2C9 activ 1.2, CYP2C9 inh -22, CYP2C19 activ 0.4, CYP2C19 inh 62*, PostGolgi ctrl 11 and PostGolgi yeast 0.
COc1ccc(C2C(C(=O)N3CCCCC3)CCC(=O)N2c2cc(OC)c(OC)c(OC)c2)cc1 (stereo not given) was read as PostGolgi ctrl 11 and PostGolgi yeast 5.
`O=C(CSc1nc2ccccc2[nH]1)c1ccc(Cl)s1` gave CYP2C9 activ 0.1, CYP2C9 inh 92*, CYP2C19 activ 0, CYP2C19 inh 98*, PostGolgi ctrl 21 and PostGolgi yeast -8.
Screening CCCc1cc2c(cc1NC(=O)c1ccc(Br)cc1)OCO2 returned CYP2C9 activ 0.9, CYP2C9 inh 11, CYP2C19 activ 0.1, CYP2C19 inh 87*, PostGolgi ctrl -7 and PostGolgi yeast -3.
NC(=O)c1cnn2c(C(F)(F)F)cc(-c3ccc(F)cc3)nc12 was read as CYP2C9 activ 1.1, CYP2C9 inh -8, CYP2C19 activ 1, CYP2C19 inh -3, PostGolgi ctrl 2 and PostGolgi yeast 6.

Screening data (PubChem BioAssay)
